Results published in PubChem BioAssay.
Several values for one entry are separate records, joined by “and”; a condition that tells them apart may be missing. Equal entries are not always repeated. Inconclusive results are not listed. For some of these results: Measured potencies and affinities stand elsewhere. Activity calls are given as the source filed them.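 How the source made its calls, unless noted: active means compounds whose cell count with miR-34 switched on is under 0.7 times the count with it off; inactive means the rest.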

What was measured:
[1] = biological target: 6-phosphogluconate dehydrogenase, decarboxylating (Homo sapiens) (UniProt P52209); test: 6PGD enzyme inhibitors, primary screen, biochemical, human, recombinant enzyme, NADPH absorbance (AID 1159550;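 active means at least 20% inhibition of 6-phosphogluconate dehydrogenase activity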); settings: recombinant 6PGD, NADPH absorbance 341 nm; at 10 µM; stronger effect = higher value
[2] = sensitizers of A549 cells to miR-34 induction, primary screen, imaging, A549 dox-inducible miR-34, nuclei and caspase counts (AID 1347080); settings: A549 miR-34 inducible, Hoechst nuclei count, 48 h
[3] = viability rescue of complex I mutant cybrids, primary screen, cell-based, galactose medium, ATP luminescence (AID 1645843;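 active means z-score of at least 1.8 in each of two replicates, scored against plate mean and spread of sample wells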;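 further: positive z means more ATP and so rescue of galactose-driven cybrid death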); settings: complex I mutant cybrid cells, 72 h, stronger effect = higher value
[4] = liver-stage malaria parasite growth inhibition, primary screen, cell-based, HepG2, luciferase luminescence, HepG2 viability (AID 624349; in the data active means parasite load remaining mostly below about 12%, no sharp cut-off; inactive means mostly above about 10%;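 further: 100% = mean of DMSO negative control wells on the same plate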); settings: P. berghei liver stage in HepG2, luciferase luminescence, concentration not given here; parasite load remaining: stronger effect = lower value; viability: measured here: HepG2 viability without parasites
[5] = growth inhibition of DIPG glioma cells, dose response, cell-based, SU-DIPG-XIII, MIPE4.0, CellTiter-Glo, qHTS (AID 1347061; cut-off not given, nearly all actives have AC50 up to about 37 µM;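 further: cells exposed to compound for 48 hours before readout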); settings: SU-DIPG-XIII viability, CellTiter-Glo ATP luminescence
[6] = growth inhibition of DIPG glioma cells, dose response, cell-based, JHH-DIPG-1, MIPE4.0, CellTiter-Glo, qHTS (AID 1347062; cut-off not given, nearly all actives have AC50 up to about 27 µM); settings: JHH-DIPG-1 viability, CellTiter-Glo ATP luminescence
[7] = JHH-DIPG-1 glioma cell viability, MIPE5.0 library, CellTiter-Glo luminescence, qHTS (AID 1347067; cut-off not given, nearly all actives have AC50 up to about 26 µM;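 further: cells exposed to compound for 48 hours before readout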); settings: JHH-DIPG-1 glioma viability, CellTiter-Glo ATP luminescence
[8] = survival rescue of mitochondrial mutant cells in low glucose, primary screen, MELAS cybrids, Rieske KO mouse fibroblasts, CellTiter-Glo (AID 1508586;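 active means mean z-score across replicates of 1.96 or higher in either the MELAS or the Rieske mutant cell line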;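 further: z relative to plate mean and SD of compound and empty wells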)
[9] = biological target: NAD(+) hydrolase SARM1 (Homo sapiens) (UniProt Q6SZW1); test: SARM1 TIR NADase inhibitors, cell lysate, NAD-Glo luminescence (AID 1508614;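 active means compound whose remaining NAD level is above about 45 nM, limit read from the data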); settings: SAM-TIR HEK293T lysate NADase, at 1 µM, stronger effect = higher value
[10] = biological target: Mitogen-activated protein kinase 7 (Homo sapiens) (UniProt Q13164); test: ERK5 transactivation activators in reporter cells, primary screen, cell-based, HTS (AID 1508626;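 active means luciferase signal above three times the same-plate solvent-only control wells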;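 further: luciferase driven by Gal4-ERK5 fusion binding five Gal4 sites before minimal TATA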); settings: HeLa Gal4-ERK5 transactivation, 18 h, at 5 µM, stronger effect = higher value
[11] = ICB984 medulloblastoma cell growth inhibition, synergistic combos for chromothripsis tumors, cisplatin or BGB combos (AID 1671451; call rule not given here;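 further: cells exposed for 96 hours before readout; 0% = vehicle DMSO and 100% = killing by high DMSO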); settings: ICB984 medulloblastoma cells, drug combinations, stronger effect = higher value
[12] = growth inhibition of DIPG glioma cells, dose response, cell-based, SU-DIPG-IV, MIPE4.0, CellTiter-Glo, qHTS (AID 1347063; cut-off not given, nearly all actives have AC50 up to about 30 µM;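 further: compound exposure lasted 48 hours before the viability readout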); settings: SU-DIPG-IV viability, CellTiter-Glo ATP luminescence
[13] = polyglutamine-triggered caspase-3 activation inhibitors, cell-based (AID 1583); settings: polyglutamine-induced caspase-3 activation, cell assay; stronger effect = higher value;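 tested at 10 µM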
[14] = suppressors of polyQ aggregation in yeast, 75Q-TubU reporter (AID 1593); settings: Yeast 75Q polyglutamine aggregation reporter
[15] = rescue of polyQ-huntingtin neuronal dysfunction in worms, whole organism, C. elegans mechanosensory neurons, N-terminal huntingtin (AID 1599); settings: touch response, stronger effect = higher value
[16] = inhibitors of mitochondrial cytochrome c release, biochemical, purified mitochondria (AID 1603); settings: stronger effect = lower value;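 further: mouse liver mitochondria challenged with calcium chloride; signal normalized to the plate average as 100%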
[17] = inhibitors of polyQ protein aggregation (AID 1604); settings: polyglutamine-induced protein aggregation inhibition assay; stronger effect = higher value; tested at 2.5 µM
[18] = enhancers of glutamate uptake in motor neurons, MN-1 cell line (AID 1612); settings: MN-1 motor neuron cells, stronger effect = higher value;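 further: tested at 1 µM final; 0% = mean of DMSO vehicle wells on each plate; positive means more glutamate uptake than control and negative means less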
[19] = suppressors of polyglutamine aggregation in yeast, 75Q-TubH (AID 1616); settings: S. cerevisiae 75Q-TubH polyglutamine aggregation suppression; stronger effect = higher value
[20] = stronger effect = lower value, cell number ratio, induced over uninduced
[21] = measured here: relative caspase fold change +Dox/-Dox
[22] = measured here: total cells with miR-34 induction, stronger effect = lower value
[23] = measured here: total cells without miR-34 induction
[24] = MELAS cybrid survival, CellTiter-Glo 48 h, stronger effect = higher value
[25] = Rieske KO mouse fibroblast survival, CellTiter-Glo 72 h

Sequence of Mitogen-activated protein kinase 7 (Homo sapiens) (Q13164 whole entry, looked up, the tested form may be a part): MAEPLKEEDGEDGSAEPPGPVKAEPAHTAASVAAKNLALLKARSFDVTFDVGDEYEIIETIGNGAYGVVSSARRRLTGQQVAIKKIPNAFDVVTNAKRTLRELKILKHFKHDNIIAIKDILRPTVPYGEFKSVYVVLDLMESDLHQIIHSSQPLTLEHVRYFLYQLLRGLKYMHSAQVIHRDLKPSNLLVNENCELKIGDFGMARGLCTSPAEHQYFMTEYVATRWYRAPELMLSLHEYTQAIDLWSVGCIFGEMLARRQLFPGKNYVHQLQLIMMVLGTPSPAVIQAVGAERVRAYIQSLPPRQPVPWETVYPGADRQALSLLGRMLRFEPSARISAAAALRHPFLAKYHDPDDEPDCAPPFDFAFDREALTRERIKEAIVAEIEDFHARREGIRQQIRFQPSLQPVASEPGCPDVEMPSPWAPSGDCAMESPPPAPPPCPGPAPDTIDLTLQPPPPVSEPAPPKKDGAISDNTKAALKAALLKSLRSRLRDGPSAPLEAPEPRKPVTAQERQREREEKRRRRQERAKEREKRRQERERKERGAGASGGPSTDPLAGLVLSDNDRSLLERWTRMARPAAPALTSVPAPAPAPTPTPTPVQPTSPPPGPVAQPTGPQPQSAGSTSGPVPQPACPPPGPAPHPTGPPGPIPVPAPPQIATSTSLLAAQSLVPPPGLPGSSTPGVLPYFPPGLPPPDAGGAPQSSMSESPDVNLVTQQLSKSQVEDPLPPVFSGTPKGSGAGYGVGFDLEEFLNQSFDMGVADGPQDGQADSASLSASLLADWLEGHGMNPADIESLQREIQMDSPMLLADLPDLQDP
Sequence of 6-phosphogluconate dehydrogenase, decarboxylating (Homo sapiens) (P52209 whole entry, looked up): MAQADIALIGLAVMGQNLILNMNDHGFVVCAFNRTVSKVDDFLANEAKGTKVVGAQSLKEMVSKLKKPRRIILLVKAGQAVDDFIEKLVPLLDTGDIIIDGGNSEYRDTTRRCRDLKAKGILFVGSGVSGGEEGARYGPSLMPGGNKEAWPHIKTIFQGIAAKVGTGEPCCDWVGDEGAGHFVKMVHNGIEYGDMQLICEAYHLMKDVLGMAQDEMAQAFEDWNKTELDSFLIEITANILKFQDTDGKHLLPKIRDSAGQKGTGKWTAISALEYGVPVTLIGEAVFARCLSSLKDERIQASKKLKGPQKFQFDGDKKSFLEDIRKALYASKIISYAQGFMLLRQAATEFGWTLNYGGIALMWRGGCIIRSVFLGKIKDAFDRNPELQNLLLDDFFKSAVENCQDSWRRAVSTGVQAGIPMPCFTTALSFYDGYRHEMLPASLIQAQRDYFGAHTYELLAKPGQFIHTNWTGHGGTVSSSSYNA
Sequence of NAD(+) hydrolase SARM1 (Homo sapiens) (Q6SZW1 whole entry, looked up, the tested form may be a part): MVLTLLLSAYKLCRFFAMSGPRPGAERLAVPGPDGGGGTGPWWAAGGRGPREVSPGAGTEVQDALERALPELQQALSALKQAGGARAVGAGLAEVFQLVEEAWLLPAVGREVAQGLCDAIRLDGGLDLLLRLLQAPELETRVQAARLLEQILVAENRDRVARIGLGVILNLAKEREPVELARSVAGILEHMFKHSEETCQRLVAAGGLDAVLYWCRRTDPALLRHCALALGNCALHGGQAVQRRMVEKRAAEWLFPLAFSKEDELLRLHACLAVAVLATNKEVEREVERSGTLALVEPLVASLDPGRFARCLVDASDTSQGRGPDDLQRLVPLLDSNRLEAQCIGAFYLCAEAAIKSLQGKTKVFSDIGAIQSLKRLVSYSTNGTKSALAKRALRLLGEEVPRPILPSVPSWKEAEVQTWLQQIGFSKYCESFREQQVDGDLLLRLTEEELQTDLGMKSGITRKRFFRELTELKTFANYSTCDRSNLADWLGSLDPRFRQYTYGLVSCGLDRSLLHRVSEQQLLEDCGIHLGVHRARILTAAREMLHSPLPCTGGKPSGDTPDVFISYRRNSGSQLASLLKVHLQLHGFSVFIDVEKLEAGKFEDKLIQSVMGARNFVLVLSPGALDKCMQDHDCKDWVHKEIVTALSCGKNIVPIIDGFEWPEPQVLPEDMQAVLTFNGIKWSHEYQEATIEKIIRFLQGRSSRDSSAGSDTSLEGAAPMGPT

O=C(O)Cc1nn(Cc2ccc(Br)cc2F)c(=O)c2ccccc12
inhibition [1]: 11.5% (inactive)
fold change [2, 20]: 0.972 (inactive)
fold change [2, 21]: 0.601
cell count [2, 22]: 8710
cell count [2, 23]: 8960
z-score [3]: 0.945 (inactive)

N=c1ccn2c(n1)O[C@H]1[C@H](O)[C@@H](CO)O[C@H]12
parasite load remaining [4]: 29.5% (inactive)
viability [4]: 73.5%
inhibition [1]: -4.99% (inactive)
outcome [5]: inactive
outcome [6]: inactive
outcome [7]: inactive
fold change [2, 20]: 1.14 (inactive)
fold change [2, 21]: 1
cell count [2, 22]: 3040
cell count [2, 23]: 2660
z-score [8, 24]: -0.885 (inactive)
z-score [8, 25]: -0.24
remaining NAD [9]: 10 nM (inactive)
luciferase signal [10]: 44 AU (inactive)
z-score [3]: -1.8 (inactive)
inhibition ([11]; BGB IC20 combo, at 0.005 µM): -16.9%
inhibition ([11]; BGB IC40 combo, at 0.005 µM): -39.5%
inhibition ([11]; BGB IC40 combo, at 0.05 µM): -9.88%
inhibition ([11]; at 0.5 µM): -19.6% (inactive)
inhibition ([11]; cisplatin combo, at 0.05 µM): -12.9%
inhibition ([11]; cisplatin combo, at 0.5 µM): -20.7%
inhibition ([11]; cisplatin combo, at 5 µM): -55.6%
inhibition ([11]; measured here: 5 uM single agent, at 5 µM): -6.48%

CC(C)(S)[C@@H](N)C(=O)O
inhibition [1]: 5.83% (inactive)
outcome [5]: inactive
outcome [6]: inactive
outcome [12]: inactive
outcome [7]: inactive
remaining NAD [9]: 10 nM (inactive)
luciferase signal [10]: 48 AU (inactive)

CC(C)C[C@H]1C(=O)N2CCC[C@H]2[C@]2(O)O[C@](NC(=O)[C@@H]3C=C4c5cccc6[nH]c(Br)c(c56)C[C@H]4N(C)C3)(C(C)C)C(=O)N12
parasite load remaining [4]: 105% (inactive)
viability [4]: 88.9%
inhibition [1]: -9.44% (inactive)
fold change [2, 20]: 1.36 (inactive) and 1.09 (inactive)
fold change [2, 21]: 1.68 and 0.668
cell count [2, 22]: 5460 and 4760
cell count [2, 23]: 4010 and 4360
z-score [8, 24]: -0.164 (inactive)
z-score [8, 25]: -0.261
remaining NAD [9]: 10 nM (inactive)
luciferase signal [10]: 200 AU (inactive)
z-score [3]: -1.32 (inactive) and -1.22 (inactive)

O=C(O)c1cc(=O)c2ccccc2[nH]1
inhibition [13]: -5.47%
score [14]: 1.02
rescue above control [15]: 12.3
cytochrome c release ratio [16]: 0.92
inhibition of aggregation [17]: 69.7%
glutamate uptake change [18]: -1.73%
aggregation suppression score [19]: 0.981
parasite load remaining [4]: 196% (inactive)
viability [4]: 68.4%
inhibition [1]: 9.19% (inactive)
fold change [2, 20]: 1.09 (inactive) and 0.962 (inactive)
fold change [2, 21]: 0.635 and 0.733
cell count [2, 22]: 10600 and 8100
cell count [2, 23]: 9680 and 8420
luciferase signal [10]: 40 AU (inactive)
z-score [3]: 0.335 (inactive) and 0.005 (inactive)
